# Reference: PubChem BioAssay AID1578 (Sanford-Burnham Center for Chemical Genomics, 2009)
# Out of some 290,000 compounds screened, about 3,000 (1%) were called active. This is one part of a sample in which actives are shown more often than they occur. A number with no mark means an inactive call. Rule as the data show it: active = inhibition mostly above about 36% (no sharp cut-off); inactive = mostly below about 34%.
# Test: inhibition of NOD1-driven NF-kB reporter – cell-based, luminescence, uHTS, primary screen (AID 1578);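 also: HEK-293T reporter cells stimulated with the NOD1 agonist gamma-tri-DAP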
# Settings: NOD1-driven NF-kB luciferase reporter cells, at 4 µM, stronger effect = higher value
row,Compound,inhibition
1,CCOC(=O)C(=Cc1ccc(F)cc1)C(=O)OCC,31.2%
2,Cc1cc(=O)[nH]c(SCC(=O)Nc2ccc(F)cc2)c1C#N,-21.3%
3,CCCCCCCCCCCCCCCC[n+]1cccc2ccccc21,37.4%
4,CC(C)(C)c1ccc(CN2C3=NCCCN3c3ccccc32)cc1,112% (active)
5,CCOC(=O)c1[nH]ncc1CN1CCCC(C(=O)c2cc(Cl)ccc2OC)C1 (configuration not stated),16.4%
6,Clc1ccc2nc(-c3ccc4c(c3)OCO4)cn2c1,-30.6%
7,O=C(CCCN1C(=O)/C(=C/c2cccs2)SC1=S)Nc1cccc(C(=O)O)c1,-20.6%
8,Cc1cccc(Nc2nc(NCC3CCCO3)nc(N)c2[N+](=O)[O-])c1 (configuration not stated),-27.5%
9,CCCCn1c(SCC(=O)N2CCOCC2)nc2ccccc2c1=O,-11.7%
10,O=C(Cc1cccc2ccccc12)N/N=C/c1ccc(Sc2cccc3cccnc23)o1,61.9%
11,COc1cc(SC)ccc1C(=O)OC1CCOC1=O (configuration not stated),7.7%
12,COc1ccc(C2CC(c3cccs3)=NN2S(C)(=O)=O)cc1OC (configuration not stated),-25.1%
13,N/C(=N\OC(=O)c1cc(Br)ccc1Cl)c1ccccn1,-19.5%
14,Clc1cccc(-c2nn3c(-c4ccncc4)nnc3s2)c1,-14%
15,CNCCCOc1ccc(C)cc1Br,13.5%
16,COc1ccc2c(c1)C(=O)CC(c1ccccc1F)O2 (configuration not stated),5.9%
17,COc1cc(C(=O)NC2CC(C)(C)Cc3c2cnn3-c2ccccc2)cc(OC)c1OC (configuration not stated),-14.3%
18,Cc1ccccc1CN1CCc2cc([N+](=O)[O-])ccc21,58.2% (active)
19,Oc1c(Br)cc(/C=N/n2c(-c3ccccc3)n[nH]c2=S)c(Br)c1O,-1.1%
20,COC(=O)c1ccc2nc(-c3cccc(N)c3)cn2c1,40.5%
21,O=C(Nc1ccccc1C(=O)O)c1ccc(Br)c(S(=O)(=O)NCc2ccccc2)c1,-0.6%
22,Cc1cc(/C=C2\NC(=S)NC2=O)c(C)n1-c1cccnc1,-14.7%

row,Compound,inhibition
1,CC(=O)Nc1cccc(C(=O)/C=C/c2ccc(/C=C/C(=O)c3cccc(NC(C)=O)c3)cc2)c1,85.5% (active)
2,O=C(Cn1nnc(-c2cc(C(F)(F)F)cc(C(F)(F)F)c2)n1)NNC(=S)Nc1ccc(Cl)cc1,10.2%
3,Oc1ccccc1/C=N/Nc1cccc2cccnc12,-47.2%
4,Cc1nc2cc(NC(=O)N3CC4(C)CC3CC(C)(C)C4)ccc2n1C (configuration not stated),-31.3%
5,CN(C(=O)COc1ccccc1)c1nnc(C23CC4CC(CC(C4)C2)C3)s1,104% (active)
6,CC(C)(C)c1ccc(NC(=O)COc2ccc(-n3ccnc3)cc2)cc1,74.6% (active)
7,O=C(Cc1ccccc1F)OCN1C(=O)c2ccccc2C1=O,-15.6%
8,Cc1ccc(-n2c3c(c(=O)[nH]c2=O)C(NS(=O)(=O)c2ccc(Cl)cc2)(C(F)(F)F)C(=O)N3)cc1 (configuration not stated),-31.8%
9,COC(=O)C1C(=O)c2c(n[nH]c2C)CC1(C)C (configuration not stated),-14.2%
10,CC(=O)Nc1nc(-c2ccccc2)c(-c2ccccc2)o1,-5.3%
11,Cc1ccc(/C=C2\C(=O)Nc3ccccc32)o1,-9.5%
12,NC(=O)CSc1nc(-c2ccccc2)nc2ccccc12,-12.4%
13,Cc1ccc(-c2nc(CS(=O)CC(=O)NC(C)CCc3ccccc3)c(C)o2)cc1 (configuration not stated),41.4% (active)
14,O=C(Nc1ncn[nH]1)c1ccccc1O,1.8%
15,O=C(Nc1ccccc1)C1C2CCC3C(CCC21)C3(Cl)Cl (configuration not stated),-42.4%
16,CCCn1c(N)c(C(c2ccc(OC)cc2)N2CCN(c3ccccc3)CC2)c(=O)[nH]c1=O (configuration not stated),10%
17,COc1ccc(CCNC(=O)CN(c2ccc(OC)c(OC)c2)S(=O)(=O)c2ccc(C)cc2)cc1,32.6%
18,O=C(CNS(=O)(=O)c1cccc2nsnc12)NC1CCCCC1,-5.2%
19,O=[N+]([O-])c1cc([N+](=O)[O-])c(Oc2c(Cl)cccc2Cl)cc1NN1CCCCC1,-4.9%
20,Oc1c(Br)cc(C=Nc2ccc3nc(-c4ccccc4)[nH]c3c2)c(O)c1Br,33.9%
21,Cc1cc(S(=O)(=O)Nc2ccc3cn[nH]c3c2)c(C)cc1Cl,-20.3%
22,COc1ccc(OC)c(/C=N\NC(=O)c2c(C)nc3cc(C)ccn23)c1,-8.5%

row,Compound,inhibition
1,c1ccc(-c2noc(-c3cccnc3)n2)nc1,-11.3%
2,COc1ccc(Cc2nc3ccc(C(=O)NC(C)c4cnn(C)c4)cc3o2)cc1 (configuration not stated),-4.3%
3,CCC12CCCN3CCC4(C(=C(C(=O)OC)C1)Nc1ccccc14)C32 (configuration not stated),-7.2%
4,CC(OC(=O)c1ccco1)C(=O)NC1CCCC1 (configuration not stated),-27.9%
5,Cc1nn(CC(=O)N2CCN(C)CC2)c(=O)c2c1sc1ccccc12,-7.7%
6,O=c1cc(C(Cl)(Cl)Cl)oc2c1ccc1ccccc12,82.3% (active)
7,CNC(=O)c1ccccc1S(=O)c1ccccc1COC(C)=O (configuration not stated),-5.2%
8,Cn1c(SCC(=O)c2ccc(F)cc2)nnc1-c1ccccc1N,-7.5%
9,O=C(C#Cc1ccccc1)c1cccc([N+](=O)[O-])c1,79.8% (active)
10,COc1ccc(N=C2SC(C(=O)Nc3ccc(OC)cc3)CC(=O)N2CCN2CCOCC2)cc1 (configuration not stated),-18.8%
11,CCN(CC)S(=O)(=O)c1cccc(C(=O)N[C@H](C(=O)OCC(=O)Nc2ccccc2)C(C)C)c1,-24.7%
12,O=C1CC(N2CCC(c3nc4ccccc4[nH]3)CC2)C(=O)N1Cc1ccccc1 (configuration not stated),-24.3%
13,COc1ccc(CNC(=O)CCSCc2ccccc2C)cc1,49.7% (active)
14,COc1ccc(/C=C/C(O)=C2/C(=O)NC3(C)CC2c2ccccc2O3)c(OC)c1OC (configuration not stated),69.9% (active)
15,CCOC(=O)CSc1nc2c(sc(=S)n2Cc2ccco2)c(=O)n1-c1ccccc1,16.8%
16,CC(NC(=O)c1cc(COc2ccc3ncccc3c2)on1)c1ccc(F)cc1 (configuration not stated),7.2%
17,Cc1cc(C)c(C#N)c(SCC(=O)c2ccccc2)n1,-26.8%
18,Cc1cc(CNC(=O)c2ccc(C)c([N+](=O)[O-])c2)c2ccccc2n1,26.1%
19,CCCNC(=O)C(=O)NCC1CCCN1CC (configuration not stated),-18.5%
20,COc1ccc(-c2nc3ccccc3c(=O)n2NC(=O)Cc2ccccc2)cc1,-18.8%
21,CCCCn1c(O)c(N=NC(=O)c2ccncc2)c2cc(Br)ccc21,46.8%
22,NC(=O)CN1C(=O)C(O)(CC(=O)/C=C\C=C\c2ccccc2)c2ccccc21 (configuration not stated),17.8%

row,Compound,inhibition
1,Cc1ccc(NC(=O)CSc2nn(-c3ccc(Cl)cc3)c(=S)s2)cc1S(=O)(=O)N(C)C,53.2%
2,Cc1nn(C)cc1-c1n[nH]c(=S)n1-c1ccc(F)cc1,-1.9%
3,Cc1ccc(C)c(S(=O)(=O)N=Nc2c(O)[nH]c3ccccc23)c1,-24.6%
4,Cc1cccc(CS(=O)(=O)c2ncc(Cl)c(C(=O)NCc3ccc4c(c3)OCO4)n2)c1,70.3% (active)
5,CCOc1cc(Br)cc(C(c2c(C(=O)O)[nH]c3ccccc23)c2c(C(=O)O)[nH]c3ccccc23)c1O,18%
6,O=[N+]([O-])c1ccc(N=NN(CCO)CCO)cc1,6.1%
7,Cc1ccc(C(=O)Nc2ccc(CC(=O)O)cc2)o1,-4.8%
8,COc1ccc(Nc2nc(-c3c(C)nc4ncccn34)cs2)cc1,17.6%
9,COc1ccc(NS(=O)(=O)c2ccc(-c3coc(C)n3)cc2)cc1,5.2%
10,CC1=NN(c2nc(-c3ccccc3)cs2)C(=O)C1,3.7%
11,C=C1C(=O)C=C2CN(C(=O)c3ccccc3)[C@@](Cc3ccc(F)cc3)(C(=O)OC)[C@@H]12,98.5% (active)
12,O=C(N/N=C(/CC(=O)c1cccs1)C(F)(F)F)c1ccc(O)cc1,-19.9%
13,CCOc1cc(NC(=O)CCl)c(OCC)cc1NC(=O)CCl,71.2% (active)
14,COc1ccc(OC)c(C(=O)NC(CC(N)=O)c2ccc(NCCOc3ccccc3)c([N+](=O)[O-])c2)c1 (configuration not stated),-4%
15,CC(C)N=C(NS(=O)(=O)c1ccccc1)C(Cl)(Cl)Cl,62.8% (active)
16,Cc1ccccc1-c1nc(CN2CCCC2c2ccc(F)cc2)c(C)o1 (configuration not stated),-29.5%
17,CCOC(=O)c1ccc(NC(=O)c2cc(C)nn2-c2ccccc2)cc1,-1.2%
18,Fc1ccccc1COc1ccc(Br)cc1CNCc1cccnc1,-5%
19,CC(=O)OC(C(=O)NC1CCCCC1)c1ccc(Cl)c(Cl)c1 (configuration not stated),-34.6%
20,CC(C)c1[nH]c(=O)c(C#N)c2c1COC(C)(C)C2,-18.6%
21,Clc1ccc(-n2nnc(-c3cccnc3)n2)cc1Cl,-12.2%
